Results as given in PubChem BioAssay AID1159580 (chemical genetic matrix, 2015).
In all, about 5,500 compounds went through this assay and about 2,000 (36%) were called active. Not shown: some 18% with an inconclusive outcome. Cut-off read from the data, not from the text of the source: active = normalized growth mostly below about 0.91 (no sharp cut-off); inconclusive = no clear call, values can overlap the other calls; inactive = mostly above about 0.92. This is one part of the list.

Assay: chemical genetic growth profiling, strain panel (AID 1159580);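 note: tested at 20 µM; growth read once vehicle control cultures reached saturation at 30 °C; 1 = growth at the plate median or of vehicle wells; lower values mean less growth of the strain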
Settings: growth OD

Measured: normalized growth

CC(C)(Sc1cc(C(C)(C)C)c(O)c(C(C)(C)C)c1)Sc1cc(C(C)(C)C)c(O)c(C(C)(C)C)c1
inactive: S. cerevisiae deletion strains, locus YJR075W, strain HOC1, hits give low values 1.01 | S. cerevisiae deletion strains, locus YKL068W, hits give low values 1.01 | S. cerevisiae deletion strains, locus YKL085W, strain MDH1 (second series), hits give low values 1.05 | S. cerevisiae deletion strains, locus YKL085W, strain MDH1, hits give low values 1.05 | S. cerevisiae deletion strains, locus YKL160W, strain elf1, hits give low values 0.99 | S. cerevisiae deletion strains, locus YKL190W, strain CNB1, hits give low values 1.01 | S. cerevisiae deletion strains, locus YKR001C, strain vps1, hits give low values 1.02 | S. cerevisiae deletion strains, locus YKR026C, strain gcn3, hits give low values 0.987 | S. cerevisiae deletion strains, locus YKR091W, strain srl3, hits give low values 1.02 | S. cerevisiae deletion strains, locus YLL001W, strain dnm1, hits give low values 0.996 | S. cerevisiae deletion strains, locus YLL026W, hits give low values 1 | S. cerevisiae deletion strains, locus YLL041C, strain sdh2, hits give low values 1.01 | S. cerevisiae deletion strains, locus YLR027C, strain aat2, hits give low values 0.994 | S. cerevisiae deletion strains, locus YLR039C, strain RIC1, hits give low values 1.02 | S. cerevisiae deletion strains, locus YLR058C, strain SHM2, hits give low values 1.01 | S. cerevisiae deletion strains, locus YLR102C, strain apc9, hits give low values 1.03 | S. cerevisiae deletion strains, locus YLR113W, strain HOG1, hits give low values 1.01 | S. cerevisiae deletion strains, locus YLR221C, strain rsa3, hits give low values 1.01 | S. cerevisiae deletion strains, locus YLR258W, strain gsy2, hits give low values 1.01 | S. cerevisiae deletion strains, locus YLR262C, strain YPT6 (second series), hits give low values 1 | S. cerevisiae deletion strains, locus YLR262C, strain YPT6, hits give low values 1.01 | S. cerevisiae deletion strains, locus YLR268W, strain sec22, hits give low values 1.09 | S. cerevisiae deletion strains, locus YLR320W, strain mms22, hits give low values 1 | S. cerevisiae deletion strains, locus YLR330W, strain CHS5, hits give low values 1.01 | S. cerevisiae deletion strains, locus YLR342W, strain FKS1 (second series), hits give low values 0.992 | S. cerevisiae deletion strains, locus YLR342W, strain FKS1, hits give low values 1 | S. cerevisiae deletion strains, locus YLR357W, strain rsc2, hits give low values 0.997 | S. cerevisiae deletion strains, locus YLR370C, strain arc18, hits give low values 1.01 | S. cerevisiae deletion strains, locus YLR371W, strain rom2, hits give low values 1.01 | S. cerevisiae deletion strains, locus YLR384C, strain iki3, hits give low values 0.99 | S. cerevisiae deletion strains, locus YLR418C, strain cdc73, hits give low values 1.07 | S. cerevisiae deletion strains, locus YML016C, strain PPZ1, hits give low values 0.999 | S. cerevisiae deletion strains, locus YML032C, strain rad52, hits give low values 1.03 | S. cerevisiae deletion strains, locus YML120C, strain ndi1, hits give low values 1 | S. cerevisiae deletion strains, locus YML124C, strain tub3, hits give low values 1.02 | S. cerevisiae deletion strains, locus YMR058W, strain fet3, hits give low values 1.02 | S. cerevisiae deletion strains, locus YMR078C, strain ctf18, hits give low values 1.03 | S. cerevisiae deletion strains, locus YMR125W, strain sto1, hits give low values 1 | S. cerevisiae deletion strains, locus YMR129W, hits give low values 1.01 | S. cerevisiae deletion strains, locus YMR205C, strain PFK2, hits give low values 1.01 | S. cerevisiae deletion strains, locus YMR223W, strain ubp8, hits give low values 1.02 | S. cerevisiae deletion strains, locus YMR231W, strain pep5, hits give low values 1 | S. cerevisiae deletion strains, locus YMR263W, strain SAP30, hits give low values 1.03 | S. cerevisiae deletion strains, locus YMR307W, strain GAS1, hits give low values 1.01 | S. cerevisiae deletion strains, locus YNL067W, strain RPL9B, hits give low values 1.03 | S. cerevisiae deletion strains, locus YNL071W, strain lat1, hits give low values 1.02 | S. cerevisiae deletion strains, locus YNL128W, strain TEP1, hits give low values 1.03 | S. cerevisiae deletion strains, locus YNL153C, strain GIM3, hits give low values 1.03 | S. cerevisiae deletion strains, locus YNL183C, strain NPR1, hits give low values 0.899 | S. cerevisiae deletion strains, locus YNL209W, strain ssb2, hits give low values 0.989 | S. cerevisiae deletion strains, locus YNL233W, strain BNI4, hits give low values 1.02 | S. cerevisiae deletion strains, locus YNL248C, strain rpa49, hits give low values 1.06 | S. cerevisiae deletion strains, locus YNL250W, strain rad50, hits give low values 1.02 | S. cerevisiae deletion strains, locus YNL271C, strain bni1, hits give low values 1.03 | S. cerevisiae deletion strains, locus YNL298W, strain CLA4, hits give low values 1.02 | S. cerevisiae deletion strains, locus YNL307C, strain MCK1, hits give low values 1.03 | S. cerevisiae deletion strains, locus YNL322C, strain KRE1 (second series), hits give low values 1.01 | S. cerevisiae deletion strains, locus YNL322C, strain KRE1, hits give low values 1.01 | S. cerevisiae deletion strains, locus YNR049C, strain mso1, hits give low values 1 | S. cerevisiae deletion strains, locus YNR052C, strain pop2, hits give low values 1.02 | S. cerevisiae deletion strains, locus YOL006C, strain TOP1, hits give low values 1.11 | S. cerevisiae deletion strains, locus YOL012C, strain htz1 1.15 | S. cerevisiae deletion strains, locus YOL147C, strain pex11, hits give low values 1.02 | S. cerevisiae deletion strains, locus YOR001W, strain rrp6, hits give low values 1.02 | S. cerevisiae deletion strains, locus YOR061W, strain CKA2, hits give low values 1.01 | S. cerevisiae deletion strains, locus YOR069W, strain VPS5, hits give low values 0.987 | S. cerevisiae deletion strains, locus YOR070C, strain gyp1, hits give low values 1 | S. cerevisiae deletion strains, locus YOR080W, strain dia2, hits give low values 0.996 | S. cerevisiae deletion strains, locus YOR083W, strain WHI5, hits give low values 0.998 | S. cerevisiae deletion strains, locus YOR106W, strain vam3, hits give low values 0.98 | S. cerevisiae deletion strains, locus YOR136W, strain idh2, hits give low values 1.03 | S. cerevisiae deletion strains, locus YOR144C, strain elg1, hits give low values 1.01 | S. cerevisiae deletion strains, locus YOR184W, strain ser1, hits give low values 1.03 | S. cerevisiae deletion strains, locus YOR231W, strain MKK1, hits give low values 0.996 | S. cerevisiae deletion strains, locus YOR265W, strain rbl2, hits give low values 0.997 | S. cerevisiae deletion strains, locus YOR270C, strain vph1, hits give low values 1.05 | S. cerevisiae deletion strains, locus YOR290C, strain snf2, hits give low values 1.01 | S. cerevisiae deletion strains, locus YOR316C, strain cot1, hits give low values 1.03 | S. cerevisiae deletion strains, locus YPL051W, strain arl3, hits give low values 0.988 | S. cerevisiae deletion strains, locus YPL055C, strain LGE1, hits give low values 1.03 | S. cerevisiae deletion strains, locus YPL078C, strain atp4, hits give low values 1.01 | S. cerevisiae deletion strains, locus YPL106C, strain sse1, hits give low values 1.01 | S. cerevisiae deletion strains, locus YPL240C, strain hsp82, hits give low values 1.03 | S. cerevisiae deletion strains, locus YPL241C, strain CIN2, hits give low values 1.01 | S. cerevisiae deletion strains, locus YPL256C, strain CLN2, hits give low values 1.03 | S. cerevisiae deletion strains, locus YPR119W, strain clb2, hits give low values 1.01 | S. cerevisiae deletion strains, locus YPR141C, strain kar3, hits give low values 1.02 | S. cerevisiae deletion strains, locus YPR163C, strain tif3, hits give low values 1.02 | S. cerevisiae deletion strains, locus YPR167C, strain met16, hits give low values 1.02 | S. cerevisiae deletion strains, strain wtn01, hits give low values 1.02 | S. cerevisiae strains, strain wild type, hits give low values 1.02
